{"source": "PubChem BioAssay AID1259398", "about": "(Fisher Drug Discovery Resource Center, 2018)", "note": "Where “and” joins values, the source holds several entries; their conditions need not be identical. Equal values may be shown once. The campaign covered roughly 290,000 compounds. About 230 (0.079%) were called active. For the sample, actives were picked, then their nearest neighbours and some compounds at random. A number with no mark means an inactive call. Rule as the data show it: active = inhibition above about 40%; inactive = the rest.", "data": [{"molecular_target": "Cyclic GMP-AMP synthase (Homo sapiens) (UniProt Q8N884)", "sequence (Q8N884 whole entry, looked up)": "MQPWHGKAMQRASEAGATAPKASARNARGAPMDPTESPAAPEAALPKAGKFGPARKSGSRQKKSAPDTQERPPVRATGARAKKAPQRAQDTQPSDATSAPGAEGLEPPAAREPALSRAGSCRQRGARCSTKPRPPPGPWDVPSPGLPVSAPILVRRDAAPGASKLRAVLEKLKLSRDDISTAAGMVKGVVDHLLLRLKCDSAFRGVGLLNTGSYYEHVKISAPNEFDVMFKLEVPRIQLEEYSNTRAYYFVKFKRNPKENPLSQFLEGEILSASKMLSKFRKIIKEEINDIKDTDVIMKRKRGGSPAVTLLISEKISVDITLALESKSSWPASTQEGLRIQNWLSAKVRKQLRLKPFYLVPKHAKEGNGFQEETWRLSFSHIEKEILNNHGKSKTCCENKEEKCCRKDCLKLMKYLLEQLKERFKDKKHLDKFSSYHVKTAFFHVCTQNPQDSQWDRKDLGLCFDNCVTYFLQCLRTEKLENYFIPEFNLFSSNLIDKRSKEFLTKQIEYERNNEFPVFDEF", "assay": "Primary biochemical luminescence assay for human cyclic GMP-AMP synthase inhibitors (AID 1259398);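 also: 0% = vehicle reaction and 100% = reaction without DNA for no activity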", "conditions": "recombinant h-cGAS, ATP depletion, Kinase-Glo luminescence; at 12.5 µM; hits give high values", "values": [{"smiles": "COc1cc2c(cc1OC)C(C(C)NS(=O)(=O)c1ccccc1)N(Cc1ccccc1F)CC2", "note": "(stereo not drawn)", "inhibition": "-1.82%"}, {"smiles": "O=C(NC(Cc1ccccc1)C(=O)Nc1nnc(-c2cccc(Cl)c2)s1)c1cccc(C(F)(F)F)c1", "note": "(stereo not drawn)", "inhibition": "-8.87%"}, {"smiles": "CCOc1cc(Br)cc(/C=N\\Nc2nc(N3CCCCC3)nc(N3CCCCC3)n2)c1O", "inhibition": "-5.11%"}, {"smiles": "COc1ccc(CCN(Cc2ccc(C)s2)C(=O)CN(CC2CCCO2)S(=O)(=O)c2c(C)cc(C)cc2C)cc1OC", "note": "(stereo not drawn)", "inhibition": "-7.86%"}, {"smiles": "CCC(CO)N(Cc1ccc(F)cc1)Cc1c(C)nn(C)c1Cl", "note": "(stereo not drawn)", "inhibition": "-10.3%"}, {"smiles": "CC(C)Nc1ccc(C(=O)N[C@H](C)C(C)(C)C)cn1", "inhibition": "-9.34%"}, {"smiles": "OC(COCc1ccco1)CN(Cc1ccccc1)C1CC1", "note": "(stereo not drawn)", "inhibition": "1.45%"}, {"smiles": "CCOC(=O)C1CCCN(Cn2c(=O)c3ccccc3n3nc(C)cc23)C1", "note": "(stereo not drawn)", "inhibition": "-0.416%"}, {"smiles": "Clc1ccccc1Cn1ncc2c(N3CCN(CCOc4cccc5ccccc45)CC3)ncnc21", "inhibition": "-10.9%"}, {"smiles": "Cc1ccc(Nc2nc(Nc3cccc(F)c3)nc3nccnc23)cc1Cl", "inhibition": "-0.96%"}, {"smiles": "CCN1CCN(c2ccccc2NS(=O)(=O)c2cc(Br)ccc2OC)CC1", "inhibition": "-2.43%"}, {"smiles": "CC(Cn1cncn1)NC(=O)C1CCN(C)C(=O)C1", "note": "(stereo not drawn)", "inhibition": "-9.85%"}, {"smiles": "O=C1c2cccc3cccc(c23)C(=O)N1CCCCCc1n[nH]c(=S)o1", "inhibition": "-2.3%"}, {"smiles": "CC(C(=O)N1CCCCCC1)N1CCCC(C(=O)Nc2ccccc2)C1", "note": "(stereo not drawn)", "inhibition": "-13.6%"}, {"smiles": "NC(=O)COc1ccc(C(=O)N2CCCC2CCc2ccccc2)cc1", "note": "(stereo not drawn)", "inhibition": "-3.77%"}, {"smiles": "CS(=O)(=O)c1ccc(-c2ccc(NS(=O)(=O)c3cccs3)cc2)nn1", "inhibition": "-9.35%"}, {"smiles": "Cc1[nH]c(/C=C2\\C(=O)Nc3ccc(S(=O)(=O)Cc4c(Cl)cccc4Cl)cc32)c(C)c1C(=O)N1CCC[C@@H]1CN1CCCC1", "inhibition": "63.1% (active)"}, {"smiles": "C=CCNCc1cnc(S(=O)(=O)Cc2ccc(F)cc2)n1C(C)C", "inhibition": "-5.49%"}, {"smiles": "COc1cccc(CN2CCC(C(=O)NC(c3cccc(OC)c3)c3ccccn3)CC2)c1", "note": "(stereo not drawn)", "inhibition": "-3.62%"}, {"smiles": "CCC(C(=O)N1CCN(C(C(=O)Nc2cccc(Cl)c2)C2CCCC2)CC1)c1ccccc1", "note": "(stereo not drawn)", "inhibition": "-0.887%"}, {"smiles": "CCC(C)(C)NC(=O)[C@H](CC(C)C)N1CC[C@@]2(CCCN2C(=O)CCC(C)=O)C1=O", "inhibition": "0.355%"}, {"smiles": "O=C(CSc1nc(=O)n(CCCN2CCOCC2)c2c1CCC2)N1CCc2ccccc21", "inhibition": "-6%"}, {"smiles": "CN1C(=O)[C@]2(C)[C@H](c3ccccc31)[C@@H](C(N)=O)CN2C(=O)CC(C)(C)C", "inhibition": "-2.6%"}, {"smiles": "O=C1NC(C(=O)N2Cc3cnc(-c4ccccc4)nc3C2)CO1", "note": "(stereo not drawn)", "inhibition": "-0.988%"}, {"smiles": "CC(C)CSc1nc2c(c(=O)n(C)c(=O)n2C)n1CC=Cc1ccccc1", "inhibition": "-0.843%"}, {"smiles": "CS(=O)(=O)N1CCC(C(=O)NCc2cc(-c3ccc4c(c3)OCCO4)on2)CC1", "inhibition": "-5.92%"}, {"smiles": "O=C(O)CCCc1ccc(Br)s1", "inhibition": "74.1% (active)"}, {"smiles": "CC(C)CNC(=O)c1c(O)nc2sccn2c1=O", "inhibition": "-9.43%"}, {"smiles": "COc1ccccc1OC1CCN(C(=O)CCC2(Cc3ccccc3)CCC(=O)N2)CC1", "note": "(stereo not drawn)", "inhibition": "-5.11%"}, {"smiles": "C(=C\\c1ccccc1)/CSc1nnc2c(n1)[nH]c1ccccc12", "inhibition": "-6.1%"}, {"smiles": "Cc1cccc(S(=O)(=O)N2CCN(c3cc(-n4ccnc4)nc(C)n3)CC2)c1", "inhibition": "-1.12%"}, {"smiles": "CC1CC(=O)C2C=Nc3ccccc3N=C2C1", "note": "(stereo not drawn)", "inhibition": "-2.79%"}, {"smiles": "CCc1cnc2c(c1SCc1cccc(C(F)(F)F)c1)c(=O)n(C)c(=O)n2C", "inhibition": "-9.29%"}, {"smiles": "CN1CCN(C(=O)c2cc(COc3ccc(-n4cncn4)cc3)on2)CC1c1ccccc1", "note": "(stereo not drawn)", "inhibition": "-7.12% and -3.64%"}, {"smiles": "C=CCN(Cc1ccccc1OC)C(=O)c1ccc(NC(C)=O)cc1", "inhibition": "0.115%"}, {"smiles": "COc1ccccc1OC1CN(Cc2cc(C)[nH]n2)C1", "inhibition": "-4.73%"}, {"smiles": "COC[C@@H]1CCCN1C(=O)c1ccc(-n2nc(-c3cccc(Cl)c3)cc2N)cc1", "inhibition": "2.07%"}, {"smiles": "CCC(C(=O)N(CC(=O)N1CC(=O)N(c2cccc(Cl)c2C)C1)Cc1ccco1)c1ccccc1", "note": "(stereo not drawn)", "inhibition": "-7.01%"}, {"smiles": "Cc1ccc(Nc2nc(N3CCN(c4ccc(F)cc4)CC3)nc3nccnc23)c(C)c1", "inhibition": "-2.31%"}, {"smiles": "Cc1ccc(-c2cc(C(=O)O)[nH]n2)c(C)c1", "inhibition": "-5.69%"}, {"smiles": "CC1c2ccsc2CCN1C(=O)Cc1csc(-c2ccsc2)n1", "note": "(stereo not drawn)", "inhibition": "-10.7%"}, {"smiles": "COCCNC(=O)Cn1nc2c(c1NC(=O)Cc1ccc(F)cc1)CSC2", "inhibition": "-6.17%"}, {"smiles": "CC(C)(C)c1cc2nc(-c3ccccc3)cc(C(=O)NC3CCCCNC3=O)n2n1", "note": "(stereo not drawn)", "inhibition": "1.91% and -3.83%"}, {"smiles": "N#CC1C(=N)SC(=N)C(C#N)C1c1ccco1", "note": "(stereo not drawn)", "inhibition": "53.9% (active)"}, {"smiles": "O=C(NCCc1ccccc1)c1cc(NC(=O)C(c2ccccc2)c2ccccc2)ccc1N1CCCCC1", "inhibition": "-3.47%"}, {"smiles": "Cc1ccnc2nc(C(=O)N3CCCC3CN3CCCC3)nn12", "note": "(stereo not drawn)", "inhibition": "-10.3%"}, {"smiles": "CC(C)CC(CNc1ccc(S(=O)(=O)N2CCCCC2)cc1[N+](=O)[O-])N1CCOCC1", "note": "(stereo not drawn)", "inhibition": "-5.16%"}, {"smiles": "CC(C)n1nccc1NC(=O)CN(C)S(=O)(=O)c1ccc(Cl)s1", "inhibition": "-6.6%"}, {"smiles": "N#CC1C(=N)SC(=N)C(C#N)C1c1ccnc2ccccc12", "note": "(stereo not drawn)", "inhibition": "-1.27%"}, {"smiles": "CS(=O)(=O)c1cccc2sc(Cl)nc12", "inhibition": "-7.81%"}, {"smiles": "O=c1c(O)c(Br)ccc2c(Br)c(O)c(O)c(O)c12", "inhibition": "70.1% (active)"}, {"smiles": "Cc1sc2ncn(CC(=O)O)c(=O)c2c1C", "inhibition": "-2.86%"}, {"smiles": "CC(=O)c1cccc(N2C(=O)C3C4C=CC(C5CC45)C3C2=O)c1", "note": "(stereo not drawn)", "inhibition": "-3.94%"}, {"smiles": "O=C(O)CSc1nnc(CCc2ccccc2)n1-c1cccnc1", "inhibition": "-3.94%"}, {"smiles": "CCCc1nnc2sc(Cc3csc(C)n3)nn12", "inhibition": "-7.66%"}, {"smiles": "O=C(CCSCc1ccccn1)NCc1ccc(Br)s1", "inhibition": "-8.25%"}, {"smiles": "CC1CCCN(c2nn3c(C(=O)NCCN4CCCCCC4)cc(=O)nc3s2)C1", "note": "(stereo not drawn)", "inhibition": "-1.82%"}, {"smiles": "Cc1c(C(=O)N2CCC(Cc3ccccc3)CC2)cnc2c(-c3cccc(C(F)(F)F)c3)cnn12", "inhibition": "-4.43%"}, {"smiles": "O=[N+]([O-])c1cc(S(=O)(=O)C(F)(F)F)ccc1N1CCCC1", "inhibition": "-6.28%"}, {"smiles": "O=C(NCc1n[nH]c(=S)n1C1CC1)c1noc2c1CCCC2", "inhibition": "-5.91%"}, {"smiles": "COc1cn(CC(=O)NCc2ccc3c(c2)OCO3)c(CSc2ncccn2)cc1=O", "inhibition": "-5.34%"}, {"smiles": "COc1ccc(-n2nnnc2SCCC#N)cc1", "inhibition": "-7.16%"}, {"smiles": "C=CCCC(O)CN(Cc1c(CC)nn(-c2ccccc2)c1Oc1cccc(OC)c1)CC1CC1", "note": "(stereo not drawn)", "inhibition": "-5.62%"}, {"smiles": "CN1CCN(Cc2cc(F)ccc2-n2cccn2)CC1CCO", "note": "(stereo not drawn)", "inhibition": "-8.61%"}, {"smiles": "NC(=O)C1CCCN1C(=O)NC(=O)CSc1ccccc1Cl", "note": "(stereo not drawn)", "inhibition": "20.8%"}, {"smiles": "N#CCCN(CCC#N)Cn1c(=O)oc2cc(Br)ccc21", "inhibition": "-6.19%"}, {"smiles": "CC(=O)N1CCN(C(=O)COC(=O)c2ccc3ccccc3c2O)CC1", "inhibition": "-3.7%"}, {"smiles": "COCCNC(=O)Cn1nc2c(c1NC(=O)c1cc(OC)cc(OC)c1)CSC2", "inhibition": "-4.38%"}]}]}
